# Source: PubChem BioAssay AID463212 (Sanford-Burnham Center for Chemical Genomics, 2010)
# In all, about 330,000 compounds went through this assay and about 4,400 (1.3%) were called active. The list comes from a sample in which actives are over-represented; it also holds similar structures and randomly drawn compounds. A number with no mark means an inactive call.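 The calls were made as follows: active = growth inhibition of the mutant yeast at or above 50%; inactive = the rest.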
# Assay: growth inhibition of tim23-1 ts yeast – luminescence, uHTS, primary screen (AID 463212);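 also: temperature-sensitive mutant grown at 25 °C; plate controls were DMSO-treated mutant yeast for no effect and medium wells lacking yeast for full effect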
# Settings: S. cerevisiae tim23-1 growth, BacTiter-Glo luminescence, 24 h; at 20 µM; stronger effect = higher value
row,Structure (SMILES),inhibition
1,Cn1c2ccccc2c2c(C(=O)N3CCN(c4ccc(F)cc4)CC3)cn(C3CCCC3)c(=O)c21,31.3%
2,N#CC(Cc1cc2ccccc2n1S(=O)(=O)c1ccccc1)OCc1ccccc1 (stereo unspecified),30.3%
3,COc1ccc(C(=O)COC(=O)c2ccc3ccccc3n2)cc1,40.7%
4,Nc1nc(SCC(=O)Nc2ccc(Cl)cc2C(F)(F)F)n[nH]1,3.1%
5,O=C(NOCc1ccccc1)c1cccc([N+](=O)[O-])c1,40.8%
6,c1ccc2cc(CCCc3cc4ccccc4cn3)ncc2c1,51.6% (active)
7,COc1ccc2ccccc2c1CNc1nnnn1C,-0.932%
8,CCC(=O)Nc1ccc(C(=O)CSc2nnc(CNc3ccc(Cl)cc3)o2)cc1OC,-7.17%
9,COc1ccc(CNC(=O)/C(C#N)=C/c2cccc(OC)c2OC)cc1,71.3% (active)
10,CCOC(=O)C[C@H]1c2ccc(C(F)(F)F)cc2S(=O)(=O)N1c1ccccc1,33.9%
11,CC1=NN(C(=O)Cc2ccc(C)cc2)C(O)(c2cccnc2)C1 (stereo unspecified),-31.5%
12,O=S(=O)(Nc1ccc(O)c2ccccc12)c1ccc(OC(F)(F)F)cc1,28.5%
13,O=C(CNc1cccc(S(=O)(=O)N2CCCCC2)c1)Nc1ccccc1F,14.8%
14,Cc1ccc(C(=O)NCC(=O)NCc2cc(=O)n(C)c(=O)n2C)cc1,16.1%
15,Cc1ccccc1C(=O)NC(=S)NC1CC1,56.1% (active)
16,C=CCNC(=O)c1ccc2c3n(nc2c1)-c1ccc(C)cc1CO3,57.6% (active)
17,COc1ccc(C2CC(c3ccc(C)cc3)Nc3ncnn32)cc1 (stereo unspecified),27.1%
18,Cc1cc(C)nc(NC2=NCC(=O)N2c2ccc(Cl)cc2)n1,-5.7%
19,O=C1OCCN1C(=O)[C@H]1[C@H](c2ccc(F)cc2)C(c2ccccc2)=NN1c1ccc(Br)cc1,41.6%
20,CCOC(=O)C1=C(CSc2nccn2C)NC(=O)NC1c1ccc(OC)cc1 (stereo unspecified),7.63%
21,COc1ccc(C(C(=O)NCC2CCCO2)N(C(=O)Cn2nnc3ccccc32)c2ccc(NC(C)=O)cc2)cc1OC (stereo unspecified),15.6%
22,Cc1ccc(-n2ncc(C(=O)NC3CC3)c2C2CCN(C(=O)OC(C)(C)C)CC2)c(C)c1,13.5%
23,Cc1cccc(/C(N)=N/OC(=O)c2ccccc2Cl)c1,72.9% (active)

row,Structure (SMILES),inhibition
1,Cc1cccc(N(C)C(=O)c2cc(S(=O)(=O)N3CCCCC3)c[nH]2)c1,23.4%
2,O=[N+]([O-])c1ccc(N=Cc2c(O)ccc3ccccc23)cc1,55.5% (active)
3,O=C(CN1C(=O)C2C3C=CC(C3)C2C1=O)NCC1COc2ccccc2O1 (stereo unspecified),18.2%
4,O=C1COc2ccc(S(=O)(=O)NCCc3ccc(Cl)cc3)cc2N1,8.79%
5,C/C(=N\NC(=S)NCc1ccccc1)C1CCCCC1,22.7%
6,O=C(NCc1nnc(SCC(=O)N2CCCc3ccccc32)o1)c1ccccc1F,19.1%
7,CCCc1nnc(SCC(=O)N2C(C)CCCC2C)n1CC (stereo unspecified),1.57%
8,COc1ccccc1C1=CC(=O)C[C@H](c2ccc(F)cc2)C1,35.3%
9,CCCNC(=S)N1CCC(NC(=O)c2ccc(OC)cc2)CC1,-9.98%
10,CCCCCCCN=C(C)c1ccccc1O,5.76%
11,COc1ccc(NC(C)=O)cc1NC(=O)CN1CCN(C2c3ccccc3-c3ccccc32)CC1,26.8%
12,COc1ccc(Oc2cn[nH]c2-c2ccc(OC)cc2O)cc1,66.3% (active)
13,O=C(Nc1ccc(Br)cn1)c1ccc([N+](=O)[O-])o1,43.4%
14,COc1ccc(CCNC(=O)CN(c2ccccc2)S(C)(=O)=O)cc1,10.1%
15,c1ccc2c(NCC3CCCO3)nc(-c3ccncc3)nc2c1 (stereo unspecified),13.1%
16,O=C1C(=O)N(CCCO)C(c2ccccc2)/C1=C(\O)c1ccc(Br)cc1 (stereo unspecified),6.61%
17,COc1ccc(C(=O)Nc2ccccc2C(=O)N2CCN(c3ccccc3)CC2)cc1,35.2%
18,Cc1cccc(C(C)C)c1NC(=O)COC(=O)C1CC(=O)N(Cc2ccccc2)C1 (stereo unspecified),-6%
19,Cc1cc(C)c(S(=O)(=O)c2ccccc2)c(OC(=O)c2c(F)cccc2Cl)n1,64.7% (active)
20,CC1=NOC(=O)/C1=C\c1ccccc1,16.8%
21,COC(=O)c1c(NC(=O)c2ccc(S(=O)(=O)N3CCOCC3)cc2)sc2c1CCN(C(C)C)C2,8.38%
22,O=C1CN(c2nc(-c3ccccc3)c3cc(Br)ccc3n2)c2ccccc2N1,4.72%
23,O=C(/C=C/c1ccc(Cl)c([N+](=O)[O-])c1)c1cccnc1,80.7% (active)

row,Structure (SMILES),inhibition
1,O=C(N[C@@H]1C/C=C\C[C@@H](CC(=O)N(CCO)Cc2ccccc2)C(=O)N[C@H](Cc2ccccc2)COC1=O)OCC1c2ccccc2-c2ccccc21,22.7%
2,O=C(NCc1ccc2c(c1)OCO2)c1sccc1Br,11%
3,Nc1nc2n(n1)C(c1ccco1)CC(c1ccc(Cl)c(Cl)c1)N2 (stereo unspecified),20.6%
4,O=C(COC(=O)Cc1ccc(Br)cc1)Nc1c(F)c(F)c(F)c(F)c1F,5.57%
5,CN=C(c1ccccc1)c1c(C)cccc1C,3.2%
6,NC(=O)c1cc(-c2cccnc2)nc2ccc(Br)cc12,-4.37%
7,COc1ccccc1C(C)NC(=O)Cc1ccsc1 (stereo unspecified),-5.87%
8,CC1C(=O)C(C)C(c2ccc(O)cc2)NC1c1ccc(O)cc1 (stereo unspecified),0.501%
9,CCC(=O)Nc1sc(C(=O)Nc2ccccc2)c(C)c1C(=O)OC,32%
10,CCOc1ccc(NC(=O)CCC(=O)N/N=C/c2ccc([N+](=O)[O-])s2)cc1,79.1% (active)
11,COc1ccccc1CCCNC(=O)C1CCC(=O)N(CCN2CCOCC2)C1 (stereo unspecified),-0.497%
12,O=C(NCc1ccccc1)c1onc(CSc2nc3ccccc3[nH]2)c1C(=O)NCc1ccccc1,6.16%
13,CCOC(=O)NC(=O)/C(C#N)=C\c1ccccc1,4.67%
14,CC(C)(C)c1ccc(Oc2ccc(N)cc2)cc1,60.7% (active)
15,Cc1ccc(C(=O)N/C(=C\c2ccco2)C(=O)NC2CCS(=O)(=O)C2)cc1 (stereo unspecified),24.1%
16,c1ccc(-c2csc(N3CCc4ccccc4C3)n2)cc1,14.4%
17,O=C(Cc1c(F)cccc1Cl)Nc1ncc([N+](=O)[O-])s1,55.4% (active)
18,Cc1ccc(C(C[N+](=O)[O-])c2c(C)cc3ccccn23)cc1 (stereo unspecified),48.5%
19,CCc1cc(=O)oc2c(C)c(OCC(=O)N3CC[C@@]4(O)CCCC[C@H]4C3)ccc12,2.55%
20,O=C(Nc1ccccc1F)c1ccc(S(=O)(=O)N2CCCCCC2)cc1,34.9%
21,Cc1nc2ccccc2nc(=O)c1NNc1ccc([N+](=O)[O-])cc1,-14.3%
22,S=C(Nc1ccc(Br)cc1Cl)N1CCC2(CC1)OCCO2,20.7%
23,CN(C(=O)COC(=O)CNC(=O)C12CC3CC(CC(C3)C1)C2)c1ccccc1,3.66%

row,Structure (SMILES),inhibition
1,COC(=O)c1c(NC(=O)C2CC(C)=C(C)CC2C(=O)O)sc2c1CCCCC2 (stereo unspecified),27.7%
2,COc1ccc(N(CC(=O)Nc2ccc(C)cc2C)S(=O)(=O)c2ccccc2[N+](=O)[O-])c(OC)c1,19.7%
3,O=C(Oc1c(-c2ccco2)oc2ccccc2c1=O)c1cccnc1,51.2% (active)
4,COc1ccc(C(=O)O)cc1S(=O)(=O)NCc1cccnc1,-0.937%
5,Cc1ccc(S(=O)(=O)NC2CCCCCC2)cc1,51.4% (active)
6,O=C(c1cc2ccccc2o1)N1CCN(Cc2ccccc2)CC1,12.6%
7,Cc1ccc(NC(=S)N2CCN(c3ncccn3)CC2)cc1C,19%
8,Cc1ccc(-c2csc(NCCc3nc4cc(Cl)c(Cl)cc4n3CCOCCO)n2)cc1,25.4%
9,S=C(NCCCc1ccccc1)Nc1ccc(Br)cc1,62.8% (active)
10,Cc1ccc(NC(=O)C(=O)NCc2ccc(/C=N/NC(=O)c3c(C)nc4cc(C)ccn34)o2)cc1,13.6%
11,CC(C)(C)c1ccc(C(=O)NNC(=O)Cc2ccccc2)cc1,8.91%
12,CCOC(=O)c1cc2cc(-c3c(C(=O)OCC)oc4cc(O)cc(O)c4c3=O)ccc2o1,14.3%
13,O=C(O)c1ccc(N/N=C/c2cn(-c3ccccc3)nc2-c2cccs2)cc1,40.4%
14,O=C(Nc1cccc(F)c1)NC1CCCCCCC1,50.3% (active)
15,O=c1c2ccccc2nc2n1C(CSCc1cccc(C(F)(F)F)c1)CS2 (stereo unspecified),14.7%
16,O=C(N/N=C1\CCSC1)c1cc(Cl)ccc1O,7.53%
17,CC(C)S(=O)(=O)c1csc(NC(=O)Nc2ccc(Cl)cc2)c1Cl,22.2%
18,CC(C)CCNC(=O)c1ccc2c(Cl)c3c(nc2c1)CCC3,43.3%
19,Clc1cccc(-c2nc(NCC3CCCO3)c3ccccc3n2)c1 (stereo unspecified),28.9%
20,O=C(Nc1cc(S(=O)(=O)N2CCOCC2)ccc1N1CCOCC1)c1c(F)cccc1Cl,14.4%
21,O=C(NCCc1ccco1)c1nn(Cc2ccccc2)c(=O)c2ccccc12,8.6%
22,CCOc1ccc(C(C)C)cc1S(=O)(=O)n1nc(C)cc1C,36.9%
